# In paper PMC7862700, “An all-to-all approach to the identification of sequence-specific readers for epigenetic DNA modifications on cytosine”:
# Key:
# Assay in all cases: DAPPL (digital affinity profiling via proximity ligation, sequencing); 10 mM Tris-HCl pH 7.5, 50 mM NaCl, 1 mM DTT, 4% glycerol, room temperature, 30 min; GST-TFs on glutathione beads, 16-mer random dsDNA library, 0.1% formaldehyde crosslink after washing; high values mean tight binding
# Settings in all cases: protein: recombinant; tags: N-terminal GST; dsDNA, one strand shown
# ELK1 = biological target: T1, ELK1 (Homo sapiens, UniProt P19419 1-428)
# T1 sequence: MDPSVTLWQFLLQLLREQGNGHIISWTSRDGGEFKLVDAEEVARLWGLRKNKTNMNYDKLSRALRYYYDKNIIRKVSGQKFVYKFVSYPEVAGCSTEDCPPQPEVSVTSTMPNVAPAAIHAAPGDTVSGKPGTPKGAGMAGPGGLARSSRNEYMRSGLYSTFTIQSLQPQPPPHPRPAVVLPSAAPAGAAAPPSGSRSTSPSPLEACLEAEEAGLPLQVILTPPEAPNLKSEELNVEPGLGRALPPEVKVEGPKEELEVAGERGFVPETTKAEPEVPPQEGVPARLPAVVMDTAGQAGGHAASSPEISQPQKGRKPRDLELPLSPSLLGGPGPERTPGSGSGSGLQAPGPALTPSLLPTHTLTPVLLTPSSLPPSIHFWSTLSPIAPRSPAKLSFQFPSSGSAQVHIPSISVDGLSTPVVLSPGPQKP
# Summary of the method: (§1)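 Sequencing on an Illumina NextSeq500 followed washing, crosslinking with 0.1% formaldehyde, proximity ligation (BsaI/T4 ligase, 1 h, 37 °C) and PCR amplification of pools that had been incubated for 30 min at room temperature with 200 nmole of a random double-stranded 16-mer DNA library in Tris/NaCl/DTT/glycerol buffer. Each pool held DNA-barcoded human transcription factors, expressed in yeast as GST fusions and captured on glutathione beads, plus a tag-only sample. Binding signal is a hexamer's read frequency for a factor divided by its frequency in the tag-only sample.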
# GABPA = biological target: T2, GABPA (Homo sapiens, UniProt Q06546 1-454)
# T2 sequence: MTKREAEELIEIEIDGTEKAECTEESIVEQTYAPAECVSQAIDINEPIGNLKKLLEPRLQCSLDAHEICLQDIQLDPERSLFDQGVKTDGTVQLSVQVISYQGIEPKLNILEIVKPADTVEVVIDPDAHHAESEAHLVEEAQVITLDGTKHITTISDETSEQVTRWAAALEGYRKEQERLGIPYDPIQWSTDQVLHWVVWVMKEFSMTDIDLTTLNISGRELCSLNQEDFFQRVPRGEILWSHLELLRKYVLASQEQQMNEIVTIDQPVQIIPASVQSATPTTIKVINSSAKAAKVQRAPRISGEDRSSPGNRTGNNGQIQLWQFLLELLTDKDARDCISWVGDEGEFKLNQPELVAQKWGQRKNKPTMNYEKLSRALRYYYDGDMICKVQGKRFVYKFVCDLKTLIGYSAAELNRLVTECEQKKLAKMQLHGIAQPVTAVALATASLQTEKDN
# Summary of the method: as §1
# ERG = biological target: T3, ERG (Homo sapiens, UniProt P11308 1-479)
# T3 sequence: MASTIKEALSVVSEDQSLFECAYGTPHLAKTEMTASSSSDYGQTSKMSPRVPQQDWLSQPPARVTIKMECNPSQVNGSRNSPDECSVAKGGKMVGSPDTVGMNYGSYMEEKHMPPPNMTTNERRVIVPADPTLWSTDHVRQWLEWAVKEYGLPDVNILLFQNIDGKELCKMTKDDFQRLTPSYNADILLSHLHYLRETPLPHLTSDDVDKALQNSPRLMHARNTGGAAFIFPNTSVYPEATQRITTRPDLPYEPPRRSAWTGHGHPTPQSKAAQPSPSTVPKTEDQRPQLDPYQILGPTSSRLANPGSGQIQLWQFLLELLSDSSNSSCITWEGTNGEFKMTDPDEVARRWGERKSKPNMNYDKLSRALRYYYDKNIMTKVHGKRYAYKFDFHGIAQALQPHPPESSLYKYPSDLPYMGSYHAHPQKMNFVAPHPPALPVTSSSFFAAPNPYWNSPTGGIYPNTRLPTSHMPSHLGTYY
# Summary of the method: as §1
# ELF1 = ELF1 (Homo sapiens, UniProt P32519 1-619)
# Summary of the method: as §1
# EHF = biological target: T4, EHF (Homo sapiens, UniProt Q9NZC4 1-300)
# T4 sequence: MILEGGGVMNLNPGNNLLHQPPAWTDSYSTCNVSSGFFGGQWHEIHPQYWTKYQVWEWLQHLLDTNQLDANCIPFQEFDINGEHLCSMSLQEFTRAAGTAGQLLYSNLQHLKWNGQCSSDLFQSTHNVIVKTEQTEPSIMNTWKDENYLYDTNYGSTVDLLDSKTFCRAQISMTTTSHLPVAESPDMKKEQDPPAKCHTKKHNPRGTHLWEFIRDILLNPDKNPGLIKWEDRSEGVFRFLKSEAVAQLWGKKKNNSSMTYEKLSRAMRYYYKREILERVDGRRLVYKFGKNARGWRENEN
# Summary of the method: as §1
# SPIB = SPIB (Homo sapiens, UniProt Q01892 1-262)
# Summary of the method: as §1
# FEV = biological target: T5, FEV (Homo sapiens, UniProt Q99581 1-238)
# T5 sequence: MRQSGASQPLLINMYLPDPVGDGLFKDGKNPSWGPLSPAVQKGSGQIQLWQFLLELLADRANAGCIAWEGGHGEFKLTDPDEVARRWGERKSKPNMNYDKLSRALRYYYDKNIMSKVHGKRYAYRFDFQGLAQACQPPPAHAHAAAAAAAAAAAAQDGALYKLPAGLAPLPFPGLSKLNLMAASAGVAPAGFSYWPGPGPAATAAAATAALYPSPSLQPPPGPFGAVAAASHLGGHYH
# Summary of the method: as §1
# ETV5 = ETV5 (Homo sapiens, UniProt P41161 1-510)
# Summary of the method: as §1
# ELF4 = ELF4 (Homo sapiens, UniProt Q99607 1-663)
# Summary of the method: as §1
# ELK4 = biological target: T6, ELK4 (Homo sapiens, UniProt P28324-2 1-405)
# T6 sequence: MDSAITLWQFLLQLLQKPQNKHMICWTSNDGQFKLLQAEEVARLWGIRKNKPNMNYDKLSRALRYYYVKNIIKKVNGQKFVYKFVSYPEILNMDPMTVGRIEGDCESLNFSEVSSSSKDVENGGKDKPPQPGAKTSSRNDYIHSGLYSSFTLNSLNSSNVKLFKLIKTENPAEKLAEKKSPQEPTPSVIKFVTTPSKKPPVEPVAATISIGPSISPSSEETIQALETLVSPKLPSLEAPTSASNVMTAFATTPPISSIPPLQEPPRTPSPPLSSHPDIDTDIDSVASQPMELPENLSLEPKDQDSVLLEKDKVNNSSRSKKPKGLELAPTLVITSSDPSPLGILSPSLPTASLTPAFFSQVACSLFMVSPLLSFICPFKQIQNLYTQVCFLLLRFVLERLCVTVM
# Summary of the method: as §1
# Chain of ELF4 (Q99607 whole entry): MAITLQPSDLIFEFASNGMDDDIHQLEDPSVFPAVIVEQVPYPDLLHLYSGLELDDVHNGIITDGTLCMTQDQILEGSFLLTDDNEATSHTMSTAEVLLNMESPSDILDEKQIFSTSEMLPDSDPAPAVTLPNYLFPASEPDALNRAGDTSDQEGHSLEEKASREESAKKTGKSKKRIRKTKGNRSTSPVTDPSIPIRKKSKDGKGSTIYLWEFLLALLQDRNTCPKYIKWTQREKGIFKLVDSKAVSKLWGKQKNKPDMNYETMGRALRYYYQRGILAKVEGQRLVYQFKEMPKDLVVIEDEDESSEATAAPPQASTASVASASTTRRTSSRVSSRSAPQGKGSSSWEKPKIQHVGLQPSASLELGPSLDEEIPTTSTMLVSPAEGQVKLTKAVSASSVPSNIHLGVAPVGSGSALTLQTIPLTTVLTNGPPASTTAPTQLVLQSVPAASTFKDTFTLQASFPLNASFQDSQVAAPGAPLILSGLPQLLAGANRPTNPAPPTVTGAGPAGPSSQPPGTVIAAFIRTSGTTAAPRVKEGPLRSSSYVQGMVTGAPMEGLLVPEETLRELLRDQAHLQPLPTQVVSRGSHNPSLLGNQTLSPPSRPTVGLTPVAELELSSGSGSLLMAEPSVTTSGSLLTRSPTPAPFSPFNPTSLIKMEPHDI
# Chain of ELF1 (P32519 whole entry): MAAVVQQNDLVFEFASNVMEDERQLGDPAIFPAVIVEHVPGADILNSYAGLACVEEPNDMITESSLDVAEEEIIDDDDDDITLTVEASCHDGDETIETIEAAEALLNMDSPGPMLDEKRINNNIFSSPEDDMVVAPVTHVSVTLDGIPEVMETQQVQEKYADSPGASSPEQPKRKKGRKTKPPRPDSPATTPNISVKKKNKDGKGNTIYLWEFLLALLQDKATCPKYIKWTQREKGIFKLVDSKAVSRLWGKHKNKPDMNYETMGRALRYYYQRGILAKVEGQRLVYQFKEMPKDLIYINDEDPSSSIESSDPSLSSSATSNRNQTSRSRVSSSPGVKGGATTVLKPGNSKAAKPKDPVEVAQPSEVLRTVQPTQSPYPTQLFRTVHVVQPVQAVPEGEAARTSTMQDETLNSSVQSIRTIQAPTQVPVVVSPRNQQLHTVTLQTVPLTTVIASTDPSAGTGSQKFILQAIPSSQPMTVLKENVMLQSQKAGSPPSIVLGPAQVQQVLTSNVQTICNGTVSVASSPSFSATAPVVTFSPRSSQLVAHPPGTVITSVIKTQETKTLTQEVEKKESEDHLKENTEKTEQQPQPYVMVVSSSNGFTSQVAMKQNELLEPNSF
# Chain of SPIB (Q01892 whole entry): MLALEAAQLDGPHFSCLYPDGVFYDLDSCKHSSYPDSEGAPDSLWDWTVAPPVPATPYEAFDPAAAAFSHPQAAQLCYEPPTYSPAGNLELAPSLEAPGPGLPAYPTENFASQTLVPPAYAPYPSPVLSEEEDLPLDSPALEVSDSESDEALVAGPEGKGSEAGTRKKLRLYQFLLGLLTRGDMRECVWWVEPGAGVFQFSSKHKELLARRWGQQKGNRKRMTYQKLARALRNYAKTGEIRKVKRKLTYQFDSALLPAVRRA
# Chain of ETV5 (P41161 whole entry): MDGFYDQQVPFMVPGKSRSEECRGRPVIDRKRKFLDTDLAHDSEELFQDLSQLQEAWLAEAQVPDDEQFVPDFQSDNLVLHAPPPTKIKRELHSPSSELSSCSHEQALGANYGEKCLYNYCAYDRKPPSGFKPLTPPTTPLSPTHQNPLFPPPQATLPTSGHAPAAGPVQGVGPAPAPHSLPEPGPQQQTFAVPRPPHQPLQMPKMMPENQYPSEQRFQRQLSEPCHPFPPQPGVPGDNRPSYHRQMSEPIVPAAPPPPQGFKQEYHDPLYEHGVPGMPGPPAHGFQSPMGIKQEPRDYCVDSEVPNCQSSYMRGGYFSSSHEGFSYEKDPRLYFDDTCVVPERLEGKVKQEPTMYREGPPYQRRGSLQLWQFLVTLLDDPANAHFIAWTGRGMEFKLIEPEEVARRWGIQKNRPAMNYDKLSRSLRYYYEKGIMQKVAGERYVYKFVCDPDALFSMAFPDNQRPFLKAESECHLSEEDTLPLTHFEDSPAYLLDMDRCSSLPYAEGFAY
sequence,measurement,setting,value
GCCTGC,binding signal,ELK1,"1.13 fold enrichment (6-mer frequency, TF over GST control)"
same,binding signal,GABPA,"1.07 fold enrichment (6-mer frequency, TF over GST control)"
same,binding signal,ERG,"1.03 fold enrichment (6-mer frequency, TF over GST control)"
same,binding signal,ELF1,"1.13 fold enrichment (6-mer frequency, TF over GST control)"
same,binding signal,EHF,"1.19 fold enrichment (6-mer frequency, TF over GST control)"
same,binding signal,SPIB,"1.18 fold enrichment (6-mer frequency, TF over GST control)"
same,binding signal,FEV,"1.11 fold enrichment (6-mer frequency, TF over GST control)"
same,binding signal,ETV5,"1.05 fold enrichment (6-mer frequency, TF over GST control)"
same,binding signal,ELF4,"1.06 fold enrichment (6-mer frequency, TF over GST control)"
same,binding signal,ELK4,"1.18 fold enrichment (6-mer frequency, TF over GST control)"
